High-throughput results as filed in PubChem.
Compounds with a hit are over-represented: about 19% of the library has one in this group of screens.
HT1080-NT tox: kills 2HG-producing HT-1080-NT fibrosarcoma cells | HT-1080-NT fibrosarcoma viability, CellTiter-Glo ATP luminescence, 48 h | Potency, µM (titrated, usually from 46.1 µM), for the others: top-dose activity, negative = less viability, most hits filed as cytotoxic | actives 1.6% (n = 360,000);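 note: NT is the 2HG producing partner of a matched IDH1 knockdown line; potency is the fitted concentration of half-maximal effect; 0% = DMSO-treated cells and -100% = media-only wells without cells; nearly all actives have a fitted effect of over 55% in size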
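750 cells/well, RPMI + 5% FBS; 2 h settle, compound pin-transfer, 48 h at 37 degrees C. CellTiter-Glo 10 min RT, luminescence. Normalized to DMSO and media-only wells.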
IL1B secr inh: blocks inflammasome-driven IL-1 beta release | THP-1 LPS/ATP IL-1B secretion, AlphaLISA, 16 h; hits give low values | activity change, % at 57.5 µM | actives 4.7% (n = 360,000); in the data active = activity change below about -50%; inconclusive = mostly about -30% to -49%
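Secreted IL-1B measured by AlphaLISA bead assay after 16 h compound exposure of THP-1 cells; compounds (final up to 57.5 uM) added 1 h before LPS (250 ng/mL) and ATP (1.25 mM) stimulation; lower signal means less secretion.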
ELG1 DNA repair: blocks ELG1-dependent DNA repair in HEK293T cells. HEK293T ELG1-luciferase reporter, luminescence, 16 h; DNA damage induced by 5-fluorouridine. Potency, µM (series often up to 46.1 µM), for the others: top-dose activity change, negative = inhibition, usual class: inhibitors. actives 2.3% (n = 330,000). AID 504467; note: potency is the fitted concentration of half-maximal effect; nearly all actives have a fitted effect of over 55% in size
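Reporter activity after DNA damage by 5-fluorouridine is monitored. Compound-treated cells incubate 16 hr at 37 °C, then ONE-Glo is added for 30 min before luminescence reading.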
HT1080 IDH1KD tx: toxicity to HT-1080 IDH1 knockdown cells (counter line) | HT-1080 IDH1 knockdown viability, ATP luminescence, 48 h | Potency, µM (series often up to 46.1 µM), for inactives: top-dose activity, negative = toxicity, usual class: cytotoxic | actives 2% (n = 360,000);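 note: potency is the fitted concentration of half-maximal effect; 0% = DMSO wells and -100% = cell-free medium wells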
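After a 2 h attachment period, IDH1KD HT-1080 cells took pin-transferred compound for 48 h at 37 °C; ATP-based luminescence after 10 min room-temperature reagent incubation reported viability.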
TDP1 cell noCPT: qHTS for Inhibitors of human tyrosyl-DNA phosphodiesterase 1 (TDP1): qHTS in cells in absence of CPT; actives 15% (n = 420,000); AID 686978, 2013; Potency, µM (top dose mostly 46.2 µM), for inactives: at the top dose activity change, negative = growth inhibition, hits mostly inhibitors; DT40 Tdp1-/- hTDP1 cells, no CPT, ATP luminescence, 48 h; note: potency is the fitted concentration of half-maximal effect; nearly all actives have a fitted effect of over 55% in size
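DT40 Tdp1-/-;hTDP1 cells, no CPT (DMSO vehicle only), 400 cells/well; compounds pin-transferred; ≥48 hr, 37 °C; CellTiter-Glo 30 min RT dark, luminescence read.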
DT40 TDP1 CPT: growth inhibition of DT40 Tdp1-/-;hTDP1 cells with camptothecin (screen for TDP1 inhibitors); chicken DT40 Tdp1-/-;hTDP1 cells + 20 nM CPT, ATP luminescence, 48 h; Potency, µM (doses to about 46.2 µM), inactives show at the top dose activity change, negative = growth inhibition, most hits filed as inhibitors; actives 12% (n = 420,000); note: potency is the fitted concentration of half-maximal effect; nearly all actives have a fitted effect of over 55% in size
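Chicken DT40 Tdp1-/- cells stably complemented with human TDP1 were seeded at 400 cells/well in medium containing 20 nM camptothecin, exposed to pin-transferred compounds, and grown at 37 °C for at least 48 hr. Viability was read as ATP luminescence.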
Starred values were filed as active, the others as inactive; ? = inconclusive; . = no result shown; [ ] = another dose, or the depositor's remark. Unless noted, calls come from the whole dose curve; as a rule, active = well fitted curve in the direction sought with a large enough effect; inconclusive = small, poorly fitted or top-dose-only effect, or another doubt; inactive = no such curve, though single readings can be large; an effect the other way counts as inactive or inconclusive. Unless noted, % is set by controls: 0 for no effect and ±100 for the full control effect.

SMILES | HT1080-NT tox | IL1B secr inh | ELG1 DNA repair | HT1080 IDH1KD tx | TDP1 cell noCPT | DT40 TDP1 CPT
Cc1cccn2c(=O)c3cc(C#N)c(=O)n(-c4nnc(SCc5ccccc5F)s4)c3nc12 | . | . | . | . | 6.5µM* | ?
Cn1c(NCCCO)nc2c1c(=O)n(Cc1cccc(F)c1)c(=O)n2C | . | . | . | . | -21% | -12%
Cc1ccccc1-n1cnc2c(sc3nc(N4CCOCC4)c4c(c32)CCCC4)c1=O | ? | -29 | ? | ? | 15µM* | 18µM*
Cc1ccc(C(=O)NCc2ccco2)o1 | 15% | -14 | -5% | 4% | 1% | 1%
CC1CCN(c2oc(-c3ccc(COc4ccccc4)o3)nc2C#N)CC1 | . | . | . | . | 10µM* | 21µM*
Cc1nc2sccc2c(=O)n1N | 1% | 8 | 12% | 5% | 4% | 13%
COc1cccc(Nc2nc(CN)cs2)n1 | -2% | 24 | . | 0% | ? | -21%
O=C(NCc1ccco1)c1ccc2c(c1)N(Cc1c(F)cccc1Cl)C(=O)c1ccccc1S2 | . | . | . | . | 16µM* | ?
Cc1cccn2c(=O)nc(SCC(=O)c3ccccc3)nc12 | 11% | -4 | ? | 10% | -20% | 7%
OC(CNCCc1ccc(C(F)(F)F)cc1)COC(c1ccccc1)c1ccccc1 (stereo not given) | ? | -69* | ? | ? | ? | 18µM*
Cc1cc(C)cc(N2C(=O)CC(Sc3ncn[nH]3)C2=O)c1 (stereo not given) | -8% | -3 | 6% | -2% | 1.5µM* | 2.6µM*
CCOc1cc(N2CCOCC2)c(OCC)cc1NC(=O)c1ccc(OC)cc1 | -7% | 2 | ? | -1% | 7.3µM* | 6.5µM*
CCCCCCSc1ccc([C@H]2N[C@@](Cc3ccccc3)(C(=O)OC)[C@H]3C(=O)N(C)C(=O)[C@@H]23)cc1 | -16% | ? | 4% | -4% | 21µM* | ?
Cc1cc(C)n(-c2ccc(C(=O)N3CCc4c(cnc(C)c4CNC(=O)c4ccccc4F)C3)cc2)n1 | . | . | . | . | -10% | -7%[9.04 µM]
O=S(=O)(c1ccc(Cl)cc1)c1nc(-c2cccs2)oc1SCc1ccc(F)cc1 | . | . | . | . | ? | 21µM*
O=[N+]([O-])c1ccc(Oc2ccc(-c3nnco3)cc2)c(Cl)c1 | -3% | -1 | -4% | -13% | -27% | -17%
COc1ccc(-c2nc3ccc(NS(=O)(=O)c4ccc(C)cc4)cc3o2)cc1 | . | . | . | . | 10µM* | ?
COc1cc2c(=O)c(C(=O)c3ccc(C)c(C)c3)cn(Cc3ccc(F)cc3)c2cc1OC | . | . | . | . | 18µM* | 10µM*
COc1ccc(NC(C)=O)cc1NC(=O)C1(c2cccs2)CCOCC1 | . | . | . | . | 15% | -1%
Nn1c(Cc2cccc3ccccc23)nnc1SCc1ccc(Cl)c(Cl)c1 | ? | -72* | -24% | ? | -22% | -13%
O=C(NC(=S)NNC(=O)c1cnccn1)c1ccc(Cl)cc1 | -18% | 20 | -10% | ? | ? | 8.2µM*
COCCCNc1nc2ccccc2nc1NS(=O)(=O)c1cc(Cl)ccc1Cl | -11% | 0 | -18% | -3% | ? | ?
O=C(c1ccc(COc2c(F)c(F)cc(F)c2F)o1)N1CCN(c2ccccc2)CC1 | ? | 7 | ? | -25% | 12µM* | 18µM*
Cc1ccc(-c2n[nH]c3c2C(c2cccc(O)c2)N(c2ccc(C(=O)O)cc2)C3=O)cc1 (stereo not given) | 29% | 45 | 2% | 0% | 16% | 3%
CC(=O)N(CCc1cccc(C)c1)Cc1cc2ccc(C)cc2[nH]c1=O | -2% | ? | ? | 1% | -11% | -5%
SMILES | HT1080-NT tox | IL1B secr inh | ELG1 DNA repair | HT1080 IDH1KD tx | TDP1 cell noCPT | DT40 TDP1 CPT
O=C(CN1CCN(S(=O)(=O)N2CCOCC2)CC1)Nc1cc(Cl)ccc1Cl | -5% | 4 | 21µM* | -2% | ? | -22%
Cc1ccc(NC(=O)c2ccc(OCc3c(C)noc3C)cc2)cc1C | ? | -88* | 10µM* | -21% | ? | ?
COCC1CCCCN1C(=O)c1ccc2oc(CCCc3ccccc3)nc2c1 (stereo not given) | -6% | -5 | ? | -12% | 23µM* | 18µM*
Nn1c(SCc2ccccc2)nc2ccccc21 | -15% | 1 | ? | -14% | 1% | 2%
Cc1ccc(C(=O)c2ccccc2C(=O)OCC(=O)N2CCCC2)cc1 | -1% | -8 | ? | -14% | -1% | -6%
CC(C)C[C@H](NC(=O)[C@H](Cc1ccccc1)n1c(=O)[nH]c2ccccc2c1=O)C(=O)N1CCC[C@@H]1C(=O)O | -2% | -3 | -2% | 0% | -4% | -21%
O=C(c1ccc(OC2CCN(C/C=C/c3ccc(F)cc3)CC2)cc1)N1CCCC1 | -12% | -71* | -17% | ? | ? | 26µM*
O=C(Nc1cc(C(F)(F)F)ccc1N1CCOCC1)C1CCCO1 (stereo not given) | 7% | -8 | 12% | -15% | -17% | -23%
N#C/C(=N\Nc1ccccc1)C(N)=S | -2% | . | ? | -9% | ? | -25%
COc1ccc(Nc2nnc(-c3cc4cc(Cl)ccc4oc3=O)s2)cc1 | . | . | . | . | 7% | 14%
CCOc1ccc(NC(=O)Cn2cc(C(=O)c3ccc(C)c(C)c3)c(=O)c3cc(OC)c(OC)cc32)cc1 | . | . | . | . | -1% | -12%
CCCC(=O)Nc1ccc(-c2csc(-c3cccnc3)n2)cc1 | 5% | -30 | -19% | 3% | 16µM* | ?
CSc1nsc(SCC(=O)N2CCCc3ccccc32)n1 | 3% | -6 | -24% | -7% | 29µM* | ?
CCCc1cc(C(=O)N2CCCC(C(=O)c3cc(C)c(OC)c(C)c3)C2)n(C)n1 (stereo not given) | -7% | 6 | 8.2µM* | -9% | ? | -42%
CCOc1ccc(CN(C)C(=O)CNC(=O)c2ccccc2)cc1 | 15% | 11 | 1% | 1% | 5% | -19%
